The list is not random: actives were taken first. Their share in the collection is about 17%.
TDP1 cell CPT: DT40-hTDP1 cell growth loss with CPT; Potency, µM (top dose mostly 46.2 µM), inactives show at the highest dose activity change, negative = growth inhibition, usual class: inhibitors; 420,000 compounds, 12% hits; AID 686979; chicken DT40 Tdp1-/-;hTDP1 cells + 20 nM CPT, ATP luminescence, 48 h; further: on the % scale 0 is the no-effect control and ±100 the full control effect; nearly all actives have a fitted effect of over 55% in size
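Cell growth measured by CellTiter-Glo luminescence after a minimum 48 h, 37 C compound exposure with 20 nM CPT in Tdp1-knockout DT40 cells stably expressing hTDP1, seeded 400/well; qHTS titration format.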
TDP1 cell noCPT: qHTS for Inhibitors of human tyrosyl-DNA phosphodiesterase 1 (TDP1): qHTS in cells in absence of CPT | 420,000 compounds, 15% hits | DT40 Tdp1-/- hTDP1 cells, no CPT, ATP luminescence, 48 h | Potency, µM (highest dose often 46.2 µM), for the others: top-dose activity change, negative = growth inhibition, actives largely listed as inhibitors; further: on the % scale 0 is the no-effect control and ±100 the full control effect; nearly all actives have a fitted effect of over 55% in size
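Stably hTDP1-transfected Tdp1-null chicken DT40 cells were treated with library compounds minus camptothecin and grown for at least 48 hr at 37 °C, after which cellular ATP was quantified by luminescence.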
TDP1 inh: inhibitors of human tyrosyl-DNA phosphodiesterase TDP1. recombinant TDP1, AlphaScreen DNA substrate cleavage. Potency, µM (top dose mostly 130 µM), inactives show at the top dose activity change, negative = inhibition, hits mostly inhibitors. 350,000 compounds, 0.28% hits; further: on the % scale 0 is the no-effect control and ±100 the full control effect; nearly all actives have a fitted effect of over 40% in size
Target sequence (Q9NUW8 whole entry, looked up): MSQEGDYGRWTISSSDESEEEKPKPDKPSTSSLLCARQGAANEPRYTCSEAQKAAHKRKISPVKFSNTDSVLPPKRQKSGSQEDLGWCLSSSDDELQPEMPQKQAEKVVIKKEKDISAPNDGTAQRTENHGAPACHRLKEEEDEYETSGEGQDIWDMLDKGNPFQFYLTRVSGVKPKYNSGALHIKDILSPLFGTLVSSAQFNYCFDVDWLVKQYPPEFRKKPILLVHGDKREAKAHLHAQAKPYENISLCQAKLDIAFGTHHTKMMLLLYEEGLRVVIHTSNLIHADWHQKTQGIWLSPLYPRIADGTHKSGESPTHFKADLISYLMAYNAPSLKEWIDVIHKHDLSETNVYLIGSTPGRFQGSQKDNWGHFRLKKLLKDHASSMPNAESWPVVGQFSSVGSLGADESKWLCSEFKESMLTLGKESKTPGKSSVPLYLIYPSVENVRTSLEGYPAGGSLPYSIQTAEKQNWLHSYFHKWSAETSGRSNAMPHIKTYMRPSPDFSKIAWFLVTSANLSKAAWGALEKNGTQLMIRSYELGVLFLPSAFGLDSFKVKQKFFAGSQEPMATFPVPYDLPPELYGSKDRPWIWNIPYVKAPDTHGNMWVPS
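Recombinant E. coli-expressed Tdp1 (1 nM) preincubated with compound 15 min at RT, then 5'-biotin/3'-phosphotyrosine-FITC DNA substrate (15 nM) added for 5 min. AlphaScreen beads (10 ug/ml) added, 10 min RT; tyrosine-FITC cleavage read as signal loss.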
ClpP mod: qHTS Assay for Activators of ClpP. ATP-dependent Clp protease proteolytic subunit (Bacillus subtilis (strain 168)), P80244. purified B. subtilis ClpP, FRET peptide cleavage, 20 min. Potency, µM (top dose mostly 57.5 µM), for inactives: at the top dose activity change, negative = active. 340,000 compounds, 1.9% hits. AID 651965, 2013; active means well fitted falling curve with a large enough effect; inconclusive means small, poorly fitted or top-dose-only effect; inactive means no such curve, though single readings can be large or run the other way; further: the source files actives as falling curves though it sought activators and does not explain the sign; nearly all actives have a fitted effect of over 65% in size
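Purified B. subtilis ClpP, 10 microg/mL final in Tris/HCl pH8 with KCl, BSA, glycerol and Tween-20, cleaved an Abz/nitrotyrosine-quenched decapeptide. Fluorescence (ex 320, em 430) was read at 0 and 20 min at room temperature. Delta was normalized to 5.8 microM ADEP and DMSO/no-enzyme controls.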
An asterisk follows results filed as active; ? = inconclusive; / = no result given; [ ] = another dose, or the depositor's remark. Unless noted, the call rests on the fitted dose curve; in most records, active means well fitted curve in the direction sought with a large enough effect; inconclusive means small, poorly fitted or top-dose-only effect, or another doubt; inactive means no such curve, though single readings can be large; an effect the other way counts as inactive or inconclusive. Potency means the concentration at half of the fitted maximal effect.

SMILES	TDP1 cell CPT	TDP1 cell noCPT	TDP1 inh	ClpP mod
COc1ccc([C@H]2CC(=O)C=C(c3ccc4ccccc4c3)C2)cc1OC	?	16µM*	4%	-2%
C(=C\c1nc2ccccc2[nH]1)/c1ccccc1	15µM*	16µM*	5%	?
COc1cccc(C2c3c(-c4ccccc4O)n[nH]c3C(=O)N2Cc2cccnc2)c1 (stereo not drawn)	?	?	7%	-3%
Cc1cccc(-n2c(SCC(=O)Nc3ccccc3C)nc3c(oc4ccccc43)c2=O)c1	7.3µM*	5.2µM*	2%	-4%
COc1ccccc1NC(=O)CN(c1ccccc1)S(=O)(=O)c1ccccc1	-20%	-24%	/	-2%
O=C(O)c1ccc(CN2C(=O)c3ccc(C(=O)O)cc3C2=O)cc1	1%	18%	/	0%
C=Cc1ccc(CSc2nc(-c3ccc(OC)cc3)nc3c2Cc2c(CO)cnc(C)c2O3)cc1	5.8µM*	5.2µM*	5%	-8%
O=C(COC(=O)Cn1nnc2ccccc21)Nc1ccccc1Br	?	?	4%	28µM*
CCc1ccc(-c2nc3c(c(SCc4ccc(F)cc4)n2)Cc2c(CO)cnc(C)c2O3)cc1	-4%	-19%	3%	1%
C#CCn1c(O)c(N=NC(=O)CNC(=O)c2cccnc2)c2ccccc21	-14%	6%	1%	1%
CN1CCN(c2ncc3nc(-c4ccccc4)c(=O)n(Cc4cccs4)c3n2)CC1	?	16µM*	/	/
CC(=O)Nc1ccc(C2Nc3c(C)cc(C)cc3-c3cc(C)nn32)cc1 (stereo not drawn)	18µM*	?	0%	-5%
O=C(Nc1ccccc1)C1=C[C@H](c2ccc(Br)cc2)C[C@H](OCc2ccc(CO)cc2)O1	29µM*	?	5%	-1%
Cc1ccc(/C=C2/SC(=S)N(CCCC(=O)Nc3ccc(O)cc3)C2=O)cc1	?	23µM*	/	/
O=C1O[C@@H]([C@@H](O)CO)[C@@H](O)[C@H]1O	/	/	-13%[56.1 µM]	/
CNC(=O)Cn1c(C)cc(=O)c2cccc(C)c21	10%	-3%	0%	1%
Cc1cc(C)nc(SCc2nnc(SCC(=O)O)n2-c2ccccc2)n1	2%	-3%	-8%	/
Cc1nc(N2CCCC2)ncc1C(=O)Nc1ccccc1	-28%	-10%	1%	?
CC(Oc1ccc(F)cc1)C(=O)Nc1ccccc1N1CCCCC1 (stereo not drawn)	?	16µM*	-9%	3%
COC(=O)c1c(N)[nH]c(C(=O)c2ccccc2)c1-c1ccccc1Br	?	16µM*	/	-1%
COC(=O)C1CCN(C(=O)COC(=O)c2ccc3[nH]c4c(c3c2)CCCC4)CC1	13µM*	10µM*	7%	4%
COc1ccc(N2CCN(C(=O)C3CCN(S(=O)(=O)Cc4ccccc4)CC3)CC2)cc1	-24%	-24%	6%	-4%
CCc1cc(=O)[nH]c(SCC(=O)Nc2ccc3c(c2)OCCO3)n1	-28%	-18%	-7%	0%
CCCOc1ccc(C(=O)N(Cc2ccc(Cl)cc2)Cc2ccco2)cc1	?	?	-5%	-3%
Cn1cnc(C(=O)NC2CCN(C(=O)OC(C)(C)C)CC2)c1C(=O)NC1CCN(C(=O)OC(C)(C)C)CC1	3%	3%	2%	3%
SMILES	TDP1 cell CPT	TDP1 cell noCPT	TDP1 inh	ClpP mod
Cc1cc2nn(-c3ccc(F)cc3)nc2cc1NC(=O)c1cccc([N+](=O)[O-])c1C	/	/	-1%	-3%
CSc1nc(N)nc(SCCS(=O)(=O)c2ccc(Cl)cc2)c1C#N	21µM*	26µM*	-2%	-5%
c1ccc(-c2cc3c(N4CCCC4)ncnc3s2)cc1	?	21µM*	5%	/
CC(=O)c1cccc(OCc2cc(C(=O)N(C)C(C)c3ccccn3)no2)c1 (stereo not drawn)	?	?	2%	0%
O=c1c(CCc2ccccc2)nc2cnc(N3CCNCC3)nc2n1-c1ccccc1	-27%	5%	/	/
Cc1cc(C(=O)CSc2nc(N)cc(=O)[nH]2)ccc1F	-17%	-1%	/	-4%
COc1cccc(CCNC(=O)c2cnc3sc(N4CCOCC4)nn3c2=O)c1	-26%	?	-1%	-16%
CCCCC(c1nnnn1CCOC)N1CCN(C(=O)c2ccco2)CC1 (stereo not drawn)	18µM*	-17%	1%	1%
COc1ccc(-n2nc(-c3ccc(C)cc3)c3cnc4cc(F)c(F)cc4c32)cc1	-3%	-15%	-2%	4%
CCOCCCn1c(=NC(C)=O)c(C(=O)OCC)cc2c(=O)n3ccccc3nc21	-4%	2%	4%	?
N#Cc1c[nH]n2c(NC3CCCC3)c(-c3ccc(Cl)cc3)nc12	?	16µM*	11%	0%
COc1ccc(Cl)cc1-c1cc(C(=O)Nc2ccc(C)c(NS(C)(=O)=O)c2)[nH]n1	18µM*	21µM*	/	35%
COc1ccc(CC(=O)N2N=C(C)CC2(O)c2cccnc2)cc1OC (stereo not drawn)	-8%	0%	0%	-1%
CCOC(=O)C1(CCOC)CCN(C(=O)c2ccc(CSC)o2)CC1	4%	9%	7%	-1%
NC(=O)CC(NC(=O)c1ccccc1)c1ccc(NCc2ccc(F)cc2)c([N+](=O)[O-])c1 (stereo not drawn)	18µM*	?	2%	0%
CS(=O)(=O)N1CCN(c2nnc(-c3ccccc3)c3ccccc23)CC1	-15%	-23%	6%	1%
COc1ccc(-c2nnc3n2N=C(c2c(OC)cccc2OC)CS3)cc1	/	/	7%	/
Ic1ccc(Nc2nc(NCCN3CCOCC3)nc(N3CCCC3)n2)cc1	11µM*	11µM*	/	-2%
O=C(NNC(=O)c1ccc(Cl)s1)c1csc(N2CCOCC2)n1	14%	4%	0%	-9%
COc1cc(/C=C2/NC(=O)N(Cc3ccccc3F)C2=O)cc(OC)c1OC	?	16µM*	5%	/
CN(C)CCCN(C(=O)c1ccc(S(=O)(=O)N2CCCCCC2)cc1)c1nc2c(F)cc(F)cc2s1	?	16µM*	1%	2%
COc1ccccc1-n1cc(-c2ccc(C)cc2)nc1S(=O)(=O)CC(=O)Nc1ccccc1C(F)(F)F	?	16µM*	6%	-1%
Cc1ccc(N2CCN(C(=O)NCc3noc4ccccc34)CC2C)cc1 (stereo not drawn)	21µM*	?	5%	0%
COc1ccc(Br)cc1/C=N/NC(=O)CNC(=O)/C=C/c1ccccc1	16µM*	13µM*	7%	-3%

Screens (PubChem)
